In test [1] the target is 3',5'-cyclic-AMP phosphodiesterase 4B (Homo sapiens) (UniProt Q07343). As to the kind of experiment: qHTS Assay for Inhibitors of PDE-IV (AID 607; active = well fitted activation curve with a large enough effect in the main read-out, with a control signal flat, not every such curve was filed as active; note: % of control where 0% means no effect). In short, it runs like this:
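Live HEK293 cells with a modified cyclic nucleotide-gated (CNG) channel report intracellular cAMP via membrane-potential dye fluorescence (ex 535/em 590 nm). Endogenous PDE-IV was targeted. Compounds were tested at up to 22.9 uM final; RO 20-1724 100 uM served as control.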

Test [2] can be described thus: Cellular Toxicity (caspase-3) HepG2 (AID 654).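 Note: cells exposed to compound for 16 hours before reading; 0% = DMSO alone and 100% = caspase signal from 100 µM tamoxifen.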 In short, it runs like this: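 Caspase 3/7 activation is measured as a luminescence increase (aminoluciferin substrate) after 16 h compound exposure of human hepatocarcinoma HepG2 cells. AC50 values are Hill fits, scaled between DMSO baseline and 100 uM tamoxifen stimulation.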
The nature of test [3]: Cellular Toxicity (caspase-3) HUV-EC-C (AID 656).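 Note: 0% = DMSO basal and 100% = 100 µM tamoxifen.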 In short, it runs like this: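 Luminescent Caspase-Glo 3/7 readout after 16 h, 37 °C compound exposure of HUV-EC-C endothelial cells, 1000 per well, complete medium. AC50 derived by Hill fitting, with DMSO as baseline and 100 uM tamoxifen as full activation.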
Test [4] in a line: Cellular Toxicity (caspase-3) SHSY5Y (AID 657). In short, it runs like this: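 Luminescent Caspase-Glo 3/7 read-out, 1 hr room temperature, follows 16 hours of compound treatment of SH-SY5Y cells at 37 °C. Normalization: DMSO basal, 10 uM staurosporine as 100%; AC50 values from Hill-equation concentration-response fits.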
A short description of test [5]: Cellular Toxicity (caspase-3) BJ (AID 658).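 Note: 0% = DMSO basal and 100% = 10 µM staurosporine.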 In short, it runs like this:
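Plated BJ cells (1000/well) rested 5 hr, received compound for 16 hr at 37 °C, then Caspase-Glo 3/7 reagent for 1 hr at room temperature before luminescence reading.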

The nature of test [6]: Cellular Toxicity (caspase-3) MRC-5 (AID 659).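 Note: 0% = DMSO basal and 100% = 10 µM staurosporine.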 To be noted: Potency: caspase-3 activation. In a few lines: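 Apoptosis readout in MRC-5 cells: luciferase light generated after caspase 3/7 cleaves a peptide-aminoluciferin substrate, measured post 16 hr compound incubation at 37 °C.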
Test [7] in a line: Cellular Toxicity (caspase-3) Mesangial (AID 660).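 Note: combined caspase 3 and 7 activity read by Caspase-Glo luminescence; cells exposed to compound for 16 h before the caspase read.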 In short, it runs like this:
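Caspase 3/7 activation measured by Caspase-Glo 3/7 luminescence (20 min, room temperature) following 16 h exposure of mesangial cells (1000/well); AC50 from Hill-equation fit, normalized to DMSO and 100 uM tamoxifen.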

The nature of test [8]: Cellular Toxicity (caspase-3) SK-N-SH (AID 661).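 Note: 0% = DMSO basal and 100% = 10 µM staurosporine.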 In a few lines: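 Caspase 3/7 activation was read by luminogenic substrate cleavage after 16 hour treatment of SK-N-SH cells. Signal was scaled between DMSO and 10 uM staurosporine, and concentration-response data were fitted with the Hill equation for AC50.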
Test [9] is described as follows: Cellular Toxicity (caspase-3) H-4-II-E (AID 663).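 Note: cells exposed to compound for 16 hr before readout; 0% = DMSO basal and 100% = 100 µM tamoxifen.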 In short, it runs like this:
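Caspase 3/7 activation measured in H-4-II-E cells in complete culture medium after 16 hr treatment at 37 °C, using luciferase-coupled substrate readout; AC50 values come from Hill-equation fits of normalized concentration-response data.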

Test [10] is described as follows: Cellular Toxicity (caspase-3) Hek293 (AID 664).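 Note: cells exposed to compound for 16 h at 37 °C before readout.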 In short, it runs like this: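 Concentration-response qHTS: caspase 3/7 activation measured by luminescent aminoluciferin substrate cleavage after 16 h compound exposure of Hek 293 cells. AC50 from Hill equation, with DMSO as basal and 100 uM tamoxifen as 100%.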
Test [11] can be described thus: Cellular Toxicity (caspase-3) N2a (AID 665).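 Note: compound exposure lasted 16 h at 37 °C before readout.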 In a few lines:
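Caspase-3/7 activation measured as luminescence from Caspase-Glo reagent (1 h, room temperature) after 16 h compound exposure of mouse N2a cells. AC50 values from Hill-equation concentration-response, scaled between DMSO and 10 uM staurosporine.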

Test [12] in a line: Cellular Toxicity (caspase-3) NIH 3T3 (AID 666).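 Note: caspase signal read after 16 h compound exposure; 0% = DMSO basal and 100% = 100 µM tamoxifen stimulation.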 In short, it runs like this:
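Caspase-Glo 3/7 luminescence reported caspase activation in 1000 NIH 3T3 cells/well after 16 h compound exposure at 37 C. DMSO set basal and 100 uM tamoxifen set 100% stimulation; concentration-response modeled with the Hill equation for AC50.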

A short description of test [13]: Cellular Toxicity (caspase-3) Renal Proximal Tubule (AID 667).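 Note: cells exposed to compound for 16 hours at 37 °C before detection; 0% = DMSO basal and 100% = 10 µM staurosporine.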 In a few lines:
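Caspase 3/7 activation measured by luminescent aminoluciferin release in primary rat proximal tubule cells after 16 hr compound exposure at 37 °C. AC50 from Hill-fitted concentration-response, scaled between DMSO and 10 uM staurosporine.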

Test [14] deals with Guanine nucleotide-binding protein G(i) subunit alpha-1 (Homo sapiens) (UniProt P63096). As to the kind of experiment: qHTS Assay for Inhibitors of RGS12 GoLoco Motif Activity (Green Fluorophore) (AID 879).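 Note: 0% = labeled peptide with Gαi1 and full inhibition = labeled peptide alone without protein; negative values mean loss of peptide binding seen as reduced polarization.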 In short, it runs like this: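 A drop in FITC polarization marked displacement of the FITC-tagged RGS12 GoLoco peptide (10 nM) from Gαi1 (50 nM). Compounds were incubated 10 min at room temperature in Tris pH 7.5 buffer containing 150 mM NaCl, 0.1 mM GDP and 0.05% NP40; unlabeled peptide titration served as control.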
Guanine nucleotide-binding protein G(i) subunit alpha-1 (Homo sapiens), sequence (P63096 whole entry, looked up): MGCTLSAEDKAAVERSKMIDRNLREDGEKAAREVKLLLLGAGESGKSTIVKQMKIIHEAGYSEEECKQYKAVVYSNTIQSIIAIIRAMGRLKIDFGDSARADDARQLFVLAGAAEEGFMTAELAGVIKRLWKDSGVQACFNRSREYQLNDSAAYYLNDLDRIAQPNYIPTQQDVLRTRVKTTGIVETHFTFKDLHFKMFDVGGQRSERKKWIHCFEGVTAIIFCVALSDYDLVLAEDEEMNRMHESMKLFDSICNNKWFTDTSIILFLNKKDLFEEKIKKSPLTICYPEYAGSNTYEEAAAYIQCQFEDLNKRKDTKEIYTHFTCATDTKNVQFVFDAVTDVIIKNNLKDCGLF
(In general: In qHTS, concentration-response curves come from the screen itself.)

Test [15] has as its target Cytochrome P450 3A4 (Homo sapiens) (UniProt P08684). The experiment in a line: qHTS Assay for Inhibitors and Substrates of Cytochrome P450 3A4 (AID 884). Note: series mostly up to about 57 µM; % is set by controls: 0 for no effect and ±100 for the full control effect; nearly all actives have a fitted effect of over 50% in size. In a few lines:
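Luminescent readout of luciferin produced by CYP3A4 (20 nM) dealkylation of Luciferin-PPXE, 25 uM (its KM). NADPH-driven reaction ran 60 min at RT after 10 min compound preincubation; data scaled to 57 uM ketoconazole as 100% inhibition.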

Test [16] has the same target. The experiment in a line: qHTS Assay for Activators of Cytochrome P450 3A4 (AID 885). Note: nearly all actives have a fitted effect of over 65% in size. In short, it runs like this:
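Using 20nM recombinant human CYP3A4 in potassium phosphate (200mM), substrate Luciferin-PPXE at 25uM, luminescent luciferin detection followed a 60-min RT NADPH reaction; data scaled to 57 uM ketoconazole.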

Test [17] can be described thus: Cellular Toxicity (caspase-3) Jurkat (AID 655).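 Note: cells exposed to compound for 16 h at 37 °C before reading.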 In short, it runs like this:
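Luminescent Caspase-Glo 3/7 read-out (20 min, room temperature) after 16 h compound treatment at 37 C of 5000 Jurkat cells per well. AC50 derived by Hill-equation fitting, scaled between DMSO basal and 100 uM tamoxifen stimulation.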

The target of test [18] is Cytochrome P450 2D6 (Homo sapiens) (UniProt P10635). As to the kind of experiment: qHTS Assay for Inhibitors and Substrates of Cytochrome P450 2D6 (AID 891).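 For activity change, negative = inhibition: luciferin methyl ether substrate demethylated by CYP2D6 with NADPH regeneration; % is set by controls: 0 for no effect and ±100 for the full control effect.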 Note: nearly all actives have a fitted effect of over 60% in size. Note: potency is the fitted concentration of half-maximal effect. In short, it runs like this:
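Luminescent read-out of luciferin formed by 5 nM human CYP2D6 demethylating 30 uM Luciferin-ME EGE (Km level) over 60 min at room temperature after NADPH regeneration addition. Data normalized to full inhibition by 1.43 uM quinidine.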

Test [19] concerns the target Cytochrome P450 2C9 (Homo sapiens) (UniProt P11712). As to the kind of experiment: qHTS Assay for Inhibitors and Substrates of Cytochrome P450 2C9 (AID 883). Note: % is set by controls: 0 for no effect and ±100 for the full control effect; nearly all actives have a fitted effect of over 60% in size. In short, it runs like this:
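Human CYP2C9 (10nM) hydroxylated Luciferin-H (100uM, at its KM) to luciferin in 25mM KPO4. Compound was preincubated 10 min at 37C, then NADPH regeneration started a 60 min reaction at 37C. Luminescence was read after detection reagent, normalized to 57uM sulphaphenazole.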

The structures appear in SMILES notation. Values without a mark were called inactive. Records with an inconclusive call do not appear. A structure can be active in one record and inactive in another. Calls of active or inactive are those of the source. Unless noted, calls come from the whole dose curve; as a rule, active = well fitted curve in the direction sought with a large enough effect; inconclusive = small, poorly fitted or top-dose-only effect, or another doubt; inactive = no such curve, though single readings can be large; an effect the other way counts as inactive or inconclusive.

Cytochrome P450 2D6 (Homo sapiens), sequence (P10635 whole entry, looked up): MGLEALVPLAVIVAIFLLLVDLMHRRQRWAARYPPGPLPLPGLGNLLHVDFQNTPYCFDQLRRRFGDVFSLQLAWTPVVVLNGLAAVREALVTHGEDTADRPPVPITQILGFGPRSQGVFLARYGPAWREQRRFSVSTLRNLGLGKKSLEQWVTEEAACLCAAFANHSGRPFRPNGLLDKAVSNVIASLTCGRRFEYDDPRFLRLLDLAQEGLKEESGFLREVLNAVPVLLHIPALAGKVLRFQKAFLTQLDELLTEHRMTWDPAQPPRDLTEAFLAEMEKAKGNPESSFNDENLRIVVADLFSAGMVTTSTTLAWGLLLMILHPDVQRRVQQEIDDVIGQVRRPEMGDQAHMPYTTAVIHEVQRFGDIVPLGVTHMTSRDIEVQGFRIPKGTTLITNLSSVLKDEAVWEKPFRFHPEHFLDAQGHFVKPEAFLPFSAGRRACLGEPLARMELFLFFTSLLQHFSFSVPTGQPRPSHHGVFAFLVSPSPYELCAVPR
3',5'-cyclic-AMP phosphodiesterase 4B (Homo sapiens), sequence (Q07343 whole entry, looked up): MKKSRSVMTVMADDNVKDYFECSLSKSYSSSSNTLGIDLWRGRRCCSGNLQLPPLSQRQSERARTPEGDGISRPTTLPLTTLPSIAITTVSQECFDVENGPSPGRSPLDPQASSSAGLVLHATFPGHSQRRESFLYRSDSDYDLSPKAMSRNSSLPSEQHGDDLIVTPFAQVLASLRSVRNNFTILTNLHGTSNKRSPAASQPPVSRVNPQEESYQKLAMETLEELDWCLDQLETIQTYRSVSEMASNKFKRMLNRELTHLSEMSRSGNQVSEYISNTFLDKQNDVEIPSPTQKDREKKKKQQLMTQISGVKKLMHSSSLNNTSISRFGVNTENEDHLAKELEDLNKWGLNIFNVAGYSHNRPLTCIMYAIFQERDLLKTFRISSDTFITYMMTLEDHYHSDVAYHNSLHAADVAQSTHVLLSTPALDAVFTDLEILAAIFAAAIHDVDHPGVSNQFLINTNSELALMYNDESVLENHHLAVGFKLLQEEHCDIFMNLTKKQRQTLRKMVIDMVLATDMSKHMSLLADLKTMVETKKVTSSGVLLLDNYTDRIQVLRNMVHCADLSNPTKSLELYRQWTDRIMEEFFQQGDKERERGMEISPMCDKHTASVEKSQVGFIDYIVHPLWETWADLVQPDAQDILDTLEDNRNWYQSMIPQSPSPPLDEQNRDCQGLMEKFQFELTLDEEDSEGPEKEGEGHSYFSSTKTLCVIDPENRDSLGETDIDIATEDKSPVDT
Cytochrome P450 3A4 (Homo sapiens), sequence (P08684 whole entry, looked up): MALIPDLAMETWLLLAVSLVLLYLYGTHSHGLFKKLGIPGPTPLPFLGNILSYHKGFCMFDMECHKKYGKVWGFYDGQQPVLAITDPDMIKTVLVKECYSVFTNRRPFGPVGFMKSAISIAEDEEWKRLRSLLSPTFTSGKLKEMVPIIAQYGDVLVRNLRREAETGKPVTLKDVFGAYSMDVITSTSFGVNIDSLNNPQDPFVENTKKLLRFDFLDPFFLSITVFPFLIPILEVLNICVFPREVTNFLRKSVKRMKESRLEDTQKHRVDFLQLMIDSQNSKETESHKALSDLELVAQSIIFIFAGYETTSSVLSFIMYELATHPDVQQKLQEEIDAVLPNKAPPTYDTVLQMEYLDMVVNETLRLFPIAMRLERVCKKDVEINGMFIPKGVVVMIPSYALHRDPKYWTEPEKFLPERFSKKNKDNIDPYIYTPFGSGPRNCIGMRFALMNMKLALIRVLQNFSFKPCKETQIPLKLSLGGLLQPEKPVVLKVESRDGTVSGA
Cytochrome P450 2C9 (Homo sapiens), sequence (P11712 whole entry, looked up): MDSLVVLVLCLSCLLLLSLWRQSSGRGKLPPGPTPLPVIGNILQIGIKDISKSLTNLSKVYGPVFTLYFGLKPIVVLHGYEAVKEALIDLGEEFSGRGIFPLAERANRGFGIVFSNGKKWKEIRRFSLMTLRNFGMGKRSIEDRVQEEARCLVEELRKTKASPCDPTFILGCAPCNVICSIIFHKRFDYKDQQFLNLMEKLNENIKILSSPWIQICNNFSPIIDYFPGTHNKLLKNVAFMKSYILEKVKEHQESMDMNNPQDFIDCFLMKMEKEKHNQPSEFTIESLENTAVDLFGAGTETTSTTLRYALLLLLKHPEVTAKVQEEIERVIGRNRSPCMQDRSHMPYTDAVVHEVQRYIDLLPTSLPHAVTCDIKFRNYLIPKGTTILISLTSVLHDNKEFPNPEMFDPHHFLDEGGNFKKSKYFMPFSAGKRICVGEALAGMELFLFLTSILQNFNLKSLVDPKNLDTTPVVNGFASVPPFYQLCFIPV

For `CCCCOc1cc(C(=O)OCCN(CC)CC)ccc1N`, the compound was classed as inactive in [1].

As for `CN(C)CCC=C1c2ccccc2CCc2ccccc21`, the compound was classed as inactive in test [1], in test [3], in test [4], in test [5], in [7] and in test [8]. Also, the call in [9], in [10], in [11], in [12], in test [13] and in test [14] was inactive. Moreover, the result in [16] was inactive. The Potency entry in test [2], in test [6] and in [15] was “inactive” each time.

For the compound `Cn1cc[nH]c1=S`, the result in [1] was inactive.

For the compound `COC(=O)C1=C(C)NC(C)=C(C(=O)OC)C1c1ccccc1[N+](=O)[O-]`, the call in [1], in [3], in [5], in [7], in test [8] and in [9] was inactive. Further, the compound was called inactive in test [10], in [11], in [13] and in [14]. Besides, the Potency entry in [2], in [17] and in test [6] was “inactive” throughout.

On to `CN(C)CCCN1c2ccccc2Sc2ccc(Cl)cc21`, for which the compound was called inactive in [1] and in test [14].

`COc1ccc(Cl)cc1C(=O)NCCc1ccc(S(=O)(=O)NC(=O)NC2CCCCC2)cc1`: the compound was classed as inactive in [1] and in [14].

Take `c1ccc2c(CC3=NCCN3)cccc2c1`: in test [1], the compound was classed as inactive. In addition, the Potency result in test [15] was “inactive”. Moreover, the Potency in test [18] was 7.94 µM (active).

Turning to `Cc1cccc(Nc2cc(Cl)nc(SCC(=O)O)n2)c1C`, in test [1], the result was inactive. For the same compound, the activity change, negative = inhibition in [19] is -10.9% [at 11.4 µM]; in [18], 13.3% [at 11.4 µM]. Besides, the Potency in test [18] is 3.16 µM (active).

With `O=C(CCCN1CCN(c2ccccn2)CC1)c1ccc(F)cc1`, the call in test [1] was inactive. In addition, the Potency entry in test [15] was “inactive”.

On to `CCCCCCCCCCCCOS(=O)(=O)O`, for which the Potency entry in [2], in test [17], in test [6] and in [15] was “inactive” in each case. Also, the outcome in [3], in test [4], in [5], in test [7], in test [8] and in test [9] was inactive. The compound was called inactive in test [10], in test [11], in [12] and in test [13].

On to `Oc1cccc(O)c1`, for which the Potency result in test [2], in test [17] and in test [6] was “inactive” each time. For the same compound, the call in test [3], in test [4], in [5], in test [7], in test [8] and in [9] was inactive. Besides, the call in [10], in test [11], in test [12], in [13] and in test [16] was inactive.

For `c1ccc(CN(CC2=NCCN2)c2ccccc2)cc1`, the call in test [1] was inactive. In test [15], the Potency entry is “inactive”. Moreover, in [18], the Potency is 2.51 µM (active).

Regarding `Cc1cc2nc3c(=O)[nH]c(=O)nc-3n(C[C@H](O)[C@H](O)[C@H](O)CO)c2cc1C`, the Potency result in test [2], in test [17] and in test [6] was “inactive” in each case. Also, the outcome in test [3], in test [4], in [5], in test [7], in test [8] and in test [9] was inactive. In addition, the compound was called inactive in test [10], in test [11], in test [12], in [13] and in [16].

In the case of `Cc1cc2c(cc1S(N)(=O)=O)S(=O)(=O)CCC2`, the call in [1] was inactive. In test [19], the Potency entry was “inactive”.

For the origin of these results see PubChem BioAssay (NCATS).
